A549 tox-1 = Nrf2 qHTS screen for inhibitors: counterscreen for cytotoxicity. A549 ARE-Fluc cells, CellTiter-Fluor viability, 18-24 h. Potency, µM (doses to about 46 µM), usual class: inhibitors. 390,000 tested, 0.16% active. AID 504648, 2011
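Cytotoxicity counterscreen: CellTiter-Fluor fluorescence was measured in A549 ARE_Fluc cells after 18-24 h of compound exposure in a concentration series. The subsequent BugLite luminescent read reports ARE-luciferase activity.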
AT treatment = qHTS Assay for Identifying a Potential Treatment of Ataxia-Telangiectasia; Potency, µM (series often up to 57.5 µM), actives largely listed as activators; F2112 A-T fibroblasts, KAP-1 phosphorylation AlphaLISA; neocarzinostatin DNA damage 30 min before lysis; AID 485349, 2010; 320,000 tested, 0.19% active; note: nearly all actives have a fitted effect of over 45% in size
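hTERT-immortalized A-T patient fibroblasts (F2112), 500 cells/well in OPTI-MEM, 1% FBS, got compounds for 60 min, then NCS for 30 min at 37C. Lysates were then assayed for phospho-KAP-1 by AlphaLISA (anti-pKAP1 donor, anti-KAP1 acceptor beads), 6 hr at 25C.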
Nrf2 ARE act = qHTS of Nrf2 Activators; AID 624171, 2012; AREc32 ARE-luciferase reporter (MCF7-derived line), luminescence, 24 h; 410,000 tested, 0.31% active; Potency, µM (highest dose often 46.1 µM), actives largely listed as activators; note: nearly all actives have a fitted effect of over 65% in size
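Steps: seed AREc32_Fluc cells (1000/well, 5% FBS OPTI-MEM); incubate overnight at 37 deg C; add 23 nL compound; incubate 24 hr; add Steady-Glo; hold 30 min RT; read luminescence.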
Nrf2 block = Nrf2 qHTS screen for inhibitors; A549 ARE-Fluc reporter, luciferase luminescence, 18-24 h; Potency, µM (doses to about 46 µM), usual class: inhibitors; 360,000 tested, 2.1% active; AID 504444, 2011; note: nearly all actives have a fitted effect of over 60% in size
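Cells were seeded and rested 2 h, then exposed to compounds for 18-24 h. CellTiter-Fluor was read first as a viability measure. BugLite was added 15 min before the final luminescent read of ARE-luciferase activity in A549 cells.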
TCR activator = Activators of T cell receptors: qHTS campaign. primary human leukocytes, anti-CD3, IL-2 HTRF, 48 h. Potency, µM (doses to about 9.22 µM), hits mostly activators. 330,000 tested, under 10 active
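Compounds are tested in HTS on primary human leukocytes co-incubated with a-CD3 beads for 48 hr. IL-2 output is measured by time-resolved FRET.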
CCT chaperon mod = High-Throughput Screening for Modulators of Cytosolic Chaperonin Activity | purified chaperonin ATPase assay, HTRF ADP detection, 30 min | activity change, % (test concentration not listed), hits read low | 360,000 tested, 0.3% active; in the data active = activity change below about -30%
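TRiC at 40 or 20 nM final (batch-dependent) in 30 mM Tris pH 7.4, 100 mM KCl, 5 mM MgCl2, 1 mM DTT, with compound at single 76 uM and 10 uM ATP, 30 min at 37 deg C. ADP detected by HTRF Transcreener, 665/615 ratio.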
FLuc counter 3 = Nrf2 qHTS screen for inhibitors: Purified Fluc Biochemical Counterscreen for Hit Validation; shares compounds with Nrf2 block; purified firefly luciferase, luminescence inhibition; Potency, µM (titrated, usually from 57.5 µM), most hits filed as inhibitors; 1,400 tested, 4% active; note: nearly all actives have a fitted effect of over 65% in size
Target sequence (P08659 whole entry, looked up): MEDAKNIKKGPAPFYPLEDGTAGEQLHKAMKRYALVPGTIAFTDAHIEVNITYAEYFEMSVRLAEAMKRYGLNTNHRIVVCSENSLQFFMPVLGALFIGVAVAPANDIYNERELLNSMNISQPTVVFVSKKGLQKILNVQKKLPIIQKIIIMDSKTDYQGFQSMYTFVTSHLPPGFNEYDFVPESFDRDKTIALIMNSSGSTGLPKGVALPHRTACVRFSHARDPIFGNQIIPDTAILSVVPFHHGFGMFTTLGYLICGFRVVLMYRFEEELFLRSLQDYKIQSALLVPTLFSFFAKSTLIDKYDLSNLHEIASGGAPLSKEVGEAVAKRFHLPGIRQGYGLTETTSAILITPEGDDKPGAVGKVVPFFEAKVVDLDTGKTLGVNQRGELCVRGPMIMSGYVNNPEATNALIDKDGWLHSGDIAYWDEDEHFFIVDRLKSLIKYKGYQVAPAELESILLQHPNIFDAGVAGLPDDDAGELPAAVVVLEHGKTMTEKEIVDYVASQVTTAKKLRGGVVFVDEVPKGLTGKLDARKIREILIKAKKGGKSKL
A549 tox-2 = Nrf2 qHTS screen for inhibitors: A549 ARE-Fluc Cytotoxicity Counterscreen for Hit Validation; 1,400 tested, 2% active; AID 720523, 2013; A549 ARE-Fluc cells, cytotoxicity counterscreen; Potency, µM (titrated, usually from 46.1 µM), hits mostly inhibitors; shares compounds with Nrf2 block;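 note: cells exposed to compounds for 18 to 24 hours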
Nrf2 ARE inh = Nrf2 qHTS screen for inhibitors: Nrf2 A549 ARE-Fluc Confirmation Assay for Hit Validation | shares compounds with Nrf2 block | A549 ARE-firefly luciferase reporter, luminescence | Potency, µM (doses to about 46.1 µM), most hits filed as inhibitors | 1,400 tested, 74% active | AID 720524, 2013; note: nearly all actives have a fitted effect of over 65% in size
A number is an active result; n = inactive; u = inconclusive; x = no result shown. Shown are actives, neighbours in structure and some others; about 2.6% of the full set was active somewhere. Unless noted, calls come from the whole dose curve; as a rule, active = well fitted curve in the direction sought with a large enough effect; inconclusive = small, poorly fitted or top-dose-only effect, or another doubt; inactive = no such curve, though single readings can be large; an effect the other way counts as inactive or inconclusive.

SMILES	A549 tox-1	AT treatment	Nrf2 ARE act	Nrf2 block	TCR activator	CCT chaperon mod	FLuc counter 3	A549 tox-2	Nrf2 ARE inh
COc1cccc(NS(=O)(=O)c2ccc3c(c2)CCC(=O)N3)c1	n	x	x	u	x	x	x	x	x
Cc1cc2c(s1)c1cnn(Cc3cc(F)c(F)cc3F)c(=O)c1n2C	n	x	x	n	x	x	x	x	x
CC(C)(C)OC(=O)CNC(=O)c1nc[nH]c1C(=O)NCc1ccc(CNC(=O)OC(C)(C)C)cc1	n	n	n	n	n	n	x	x	x
COc1ccc(S(=O)(=O)N2CCC(c3nc4ccccc4s3)CC2)cc1OC	n	x	n	n	x	x	x	x	x
COc1ccc(OC)c(/C=C/c2cc3ccccc3c[n+]2C)c1	x	x	x	x	x	x	n	n	x
Cc1nc2ccccn2c1P(=O)(c1ccccc1)c1ccccc1	n	x	x	n	x	x	x	x	x
CCc1ccc(S(=O)(=O)N(C(=O)Oc2ccccc2)c2ccc3oc(C)c(C(=O)OC)c3c2)cc1	n	x	n	3.66µM	x	x	n	n	6.51µM
CCOc1ccc(Cn2nnc(C(=O)Nc3cccc(SC)c3)c2N)cc1	n	x	n	n	x	x	x	x	x
CN(CC(=O)Nc1ccccc1Cl)C(=O)c1cccc(S(=O)(=O)N2CCN(c3ccccc3)CC2)c1	n	x	n	20.6µM	n	n	x	x	x
Cc1ccc(CNCc2c(C(=O)O)n(Cc3ccc(C)cc3)c3cc(C)ccc23)cc1	u	x	n	u	x	x	x	x	x
COc1ccc(CCNC(=O)c2cccc([N+](=O)[O-])c2)cc1OC	n	x	n	2.59µM	n	n	n	n	3.66µM
COc1ccc(N2CCN(c3ncnc4c3[nH]c3ccccc34)CC2)cc1	n	x	n	5.8µM	n	n	n	n	2.9µM
CC/C(=N\NC(=O)c1nnn(-c2nonc2N)c1CN(C)c1ccccc1)c1ccccc1	n	n	n	n	n	-67.1	x	x	x
C#CCOCCOCCOCCNc1nc(N2CCOCC2)nc(N2CCN(C(=O)[C@H](CCC(=O)O)n3cc(C(N)[C@H](C)CC)nn3)CC2)n1 (stereo not given in full)	n	n	n	n	n	n	x	x	x
CCCCCCCCCCCCCCCC[n+]1ccc(/C=C/c2c[nH]c3ccccc23)cc1	x	x	x	x	x	x	u	u	7.31µM
CC(=NNC(=O)c1ccncc1)c1ccc2ccccc2c1O	u	x	n	2.59µM	n	n	n	n	4.11µM
O=C(Nc1ccccc1)c1ccc(Nc2c([N+](=O)[O-])cc([N+](=O)[O-])c3ccccc23)cc1	n	n	n	7.3µM	n	n	n	n	5.2µM
CN(Cc1cccs1)c1ncnc2ccc(-c3ccc4cn(C)nc4c3)cc12	n	x	x	n	x	x	x	x	x
Cc1nnsc1C(=O)NC1CCCc2c1cnn2-c1ccc(F)cc1F (stereo not given)	n	n	n	1.16µM	n	n	n	n	3.66µM
CCOc1ccc(S(=O)(=O)Nc2cccc(-c3ccc(OCC)nn3)c2)cc1	n	x	n	x	x	x	x	x	x
Clc1ccc(N2CCN(c3ncnc4c3nc3n4CCCC3)CC2)cc1	n	x	n	4.61µM	x	x	n	n	1.46µM
